According to PubChem BioAssay:
Activity calls are given as the source filed them.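 Rule for the calls: active = compounds lowering colon cancer cell viability after pretreatment blocking the GSK3B kinase; inactive = the rest.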

Assay: growth inhibition of GSK3B-pretreated HCT116 cells – cell-based, CellTiter-Glo, 0.2 to 20 µM (AID 1117336)
Conditions: HCT116 viability after GSK3B inhibitor, at 20 µM, hits give high values

Row | Compound | viability decrease
1 | CCN(CCCCOC(=O)c1ccc(OC)c(OC)c1)C(C)Cc1ccc(OC)cc1 (configuration not stated) | -125% (inactive)
2 | O=C(O)CSCC(=O)NC1CCSC1=O (configuration not stated) | -4% (inactive)
3 | O=C1c2ccccc2C(=O)C1c1ccccc1 | -5.45% (inactive)
4 | COCCCOc1cc(C[C@@H](C[C@H](N)[C@@H](O)C[C@H](C(=O)NCC(C)(C)C(N)=O)C(C)C)C(C)C)ccc1OC | -5.3% (inactive)
5 | Cc1onc(-c2ccccc2Cl)c1C(=O)N[C@@H]1C(=O)N2[C@@H]1SC(C)(C)[C@@H]2C(=O)O | -27.7% (inactive)
6 | Cc1cccc(C(=O)O)c1O | -9.8% (inactive)
7 | CCCCCCCCCCCCCCCCCCOCC(O)CO (configuration not stated) | -5.2% (inactive)
8 | CCN(CC)CCNC(=O)COc1ccc(OC)cc1 | -5.3% (inactive)
9 | CN1CCOC(c2ccccc2)c2ccccc2C1 (configuration not stated) | -52.9% (inactive)
10 | CCCCC(=O)O[C@]1(C(=O)CO)[C@@H](C)C[C@H]2[C@@H]3CCC4=CC(=O)C=C[C@]4(C)[C@@]3(F)[C@@H](O)C[C@@]21C | -106% (inactive)
11 | C[n+]1c2cc(N)ccc2cc2ccc(N)cc21 (tested in a mixture with another compound) | 70.5% (active)
12 | CCC(C)n1ncn(-c2ccc(N3CCN(c4ccc(OC[C@H]5CO[C@](Cn6cncn6)(c6ccc(Cl)cc6Cl)O5)cc4)CC3)cc2)c1=O (some centres not stated) | 68.8% (active)
13 | O=c1[nH]cnc2c1ncn2[C@@H]1O[C@H](CO)[C@@H](O)[C@H]1O | -12.4% (inactive)
14 | CCN(CCCc1ccccc1)CCCc1ccccc1 | -119% (inactive)
15 | CN1CCN(c2cc3c(cc2F)c(=O)c(C(=O)O)cn3-c2ccc(F)cc2)CC1 | 9.9% (inactive)
16 | C/C=C1\[C@H]2C=C(C)C[C@]1(N)c1ccc(=O)[nH]c1C2 | 10.5% (inactive)
17 | COc1ccccc1OCC(O)CO (configuration not stated) | -2.1% (inactive)
18 | CC1=C(C)C(=O)C(C(CCCCCC(=O)O)c2ccccc2)=C(C)C1=O (configuration not stated) | 20.4% (inactive)
19 | NS(=O)(=O)c1cc2c(cc1Cl)NC(C(Cl)Cl)NS2(=O)=O (configuration not stated) | 13.9% (inactive)

Row | Compound | viability decrease
20 | C[C@@H]1CN(c2c(F)c(F)c3c(=O)c(C(=O)O)cn(C4CC4)c3c2F)C[C@H](C)N1 | -4.4% (inactive)
21 | O=C(O)c1ccccc1Nc1cccc(C(F)(F)F)c1 | 91.3% (active)
22 | CCCc1ncc(C[n+]2ccccc2C)c(N)n1 | -5.4% (inactive)
23 | O=C(O)/C=C(\CC(=O)O)C(=O)O | 0.55% (inactive)
24 | Cc1nc2n(c(=O)c1CCN1CCC(c3noc4cc(F)ccc34)CC1)CCC[C@H]2O | -7.1% (inactive)
25 | NC(N)=NCCN1CCCCCCC1 | 1.25% (inactive)
26 | Cc1cc(=O)n(-c2ccccc2)n1C | -26.3% (inactive)
27 | C[N+]1(C)[C@@H]2CC(OC(=O)[C@H](CO)c3ccccc3)C[C@H]1[C@@H]1O[C@@H]12 (some centres not stated) | -19.7% (inactive)
28 | CC(C)NC[C@@H](O)COc1cccc2ccccc12 | 6.9% (inactive)
29 | Cc1c(C(=O)O)c(O)cc2c1C(=O)c1c(O)c([C@@H]3O[C@H](CO)[C@@H](O)[C@H](O)[C@H]3O)c(O)c(O)c1C2=O | 46.7% (inactive)
30 | CO[C@H]1C=CO[C@@]2(C)Oc3c(C)c(O)c4c(O)c(c(/C=N/N5CCN(C)CC5)c(O)c4c3C2=O)NC(=O)/C(C)=C\C=C[C@H](C)[C@H](O)[C@@H](C)[C@@H](O)[C@@H](C)[C@H](OC(C)=O)[C@@H]1C | 67.8% (active)
31 | NC(CS)C(=O)O (configuration not stated) | -0.35% (inactive)
32 | Cc1nc(-c2ccc(OCC(C)C)c(C#N)c2)sc1C(=O)O | 25.8% (inactive)
33 | Oc1cccc2[nH]ccc12 | 41.8% (inactive)
34 | CCCCCCCCCCCCCCCCC(C(=O)O)C(O)(CC(=O)O)C(=O)O (configuration not stated) | 99.8% (active)
35 | C#CCN[C@@H]1CCc2ccccc21 | -29.8% (inactive)
36 | Cc1c[nH]c2ccccc12 | 3.8% (inactive)
37 | CC(=O)Oc1c(C)c(C)c2c(c1C)CC[C@@](C)(CCC[C@H](C)CCC[C@H](C)CCCC(C)C)O2 | -9.9% (inactive)
